Rows were chosen to be rich in hits. Some 3.3% of all compounds tested hit in one or more screens of this group.
eIF4E 4G PPI: inhibitors of eIF4E and eIF4G interaction in translation initiation. P63073+Q04637. TR-FRET eIF4E-eIF4GI(517-606) binding, 2 h. inhibition, % at 21.7 µM. actives 0.37% (n = 220,000);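 note: 0% = full FRET control wells and 100% = background wells lacking eIF4GI fragment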
Mcl1-Bid inh: Mcl-1/Bid interaction inhibition; inhibition, % at 21.7 µM; actives 0.97% (n = 220,000); Q07820; TR-FRET Mcl-1/Bid-Dy647 peptide binding, 1536-well; AID 1021;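 active = compounds that cut the binding signal by more than half at the single screening dose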;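 note: His-tagged Mcl-1 with europium anti-His antibody binding Bid BH3 peptide; 0% = Mcl-1 plus peptide wells and 100% = peptide-only wells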
Bim-Mcl-1: inhibitors of Bim-Mcl-1 interaction, human; Q07820; Bead-based flow cytometry, Bim peptide-Mcl-1 binding; inhibition, % at 10 µM; actives 0.1% (n = 190,000); in the data active = inhibition above about 40%;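 note: 0% = no compound tracer wells and 100% = peptide blocker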
p47phox inh: blocks human p47phox regulatory protein of NADPH oxidases; p47phox/p22phox peptide binding, fluorescence polarization, 2 h; inhibition, % at 24.7 µM; actives 0.53% (n = 220,000); AID 1274;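 note: 0% = p47phox with labelled peptide and 100% = labelled peptide alone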
Mcl1 Noxa PPI: disrupts binding of human Mcl-1 to Noxa peptide. TR-FRET Mcl-1/Noxa peptide binding, 2 h. inhibition, % at 21.7 µM. actives 1.5% (n = 220,000). AID 1022;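 active = compounds that cut the protein-peptide binding signal by more than 50% relative to plate controls in a single-dose test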;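 note: His-tagged Mcl-1 with rhodamine Noxa BH3 peptide and terbium anti-His antibody; 0% = Mcl-1 plus Noxa peptide wells and 100% = peptide-only wells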
14-3-3 Bad inh: disrupts binding of bovine 14-3-3 zeta to phospho-Bad peptide | inhibition, % at 21.7 µM | P63103 | TR-FRET 14-3-3zeta/Dy647-pBad peptide displacement, 1 h | AID 781 | actives 0.71% (n = 220,000);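 active = inhibition above about 70%, limit read from the data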;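 note: 0% = full 14-3-3 plus peptide FRET controls and 100% = background without 14-3-3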
* = called active by the depositor; [ ] = another dose, or the depositor's remark.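 Rule for the calls, unless noted: active = inhibition above about 30% (limit read from the data); inactive = the rest.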

Screening O=C(OC(C(=O)NCc1ccco1)C(OC(=O)c1ccccc1)C(=O)NCc1ccco1)c1ccccc1 (centres undefined) returned eIF4E 4G PPI 12, Mcl1-Bid inh -33, Bim-Mcl-1 -3, p47phox inh -5, Mcl1 Noxa PPI -4 and 14-3-3 Bad inh -14.
For Cc1cc(-c2cc(-c3ccc(Cl)cc3)nc(N)c2C#N)co1 the results were eIF4E 4G PPI 16, Mcl1-Bid inh 41, Bim-Mcl-1 -3, p47phox inh -12, Mcl1 Noxa PPI 67* and 14-3-3 Bad inh 21.
`O=C(NCc1ccc(Cl)cc1)c1ccc(N2CCCC2=O)cc1` gave eIF4E 4G PPI -5, Mcl1-Bid inh -19, Bim-Mcl-1 0, p47phox inh -18, Mcl1 Noxa PPI 11 and 14-3-3 Bad inh -3.
Screening CC[n+]1ccc(C[n+]2ccccc2)c2ccccc21 returned eIF4E 4G PPI 15, Mcl1-Bid inh -31, Bim-Mcl-1 -1, p47phox inh 79*, Mcl1 Noxa PPI 23 and 14-3-3 Bad inh 31.
CN(C)S(=O)(=O)c1ccc(C(=O)NCCN2C(=O)S/C(=C\c3cccnc3)C2=O)cc1 was read as eIF4E 4G PPI -2, Mcl1-Bid inh -14, Bim-Mcl-1 0, p47phox inh -8, Mcl1 Noxa PPI 15 and 14-3-3 Bad inh -16.
For CC(C)N(C(=O)c1sc2cc([N+](=O)[O-])ccc2c1Cl)C(C)C the results were eIF4E 4G PPI 9, Mcl1-Bid inh 97*, Bim-Mcl-1 -2, p47phox inh -4, Mcl1 Noxa PPI 8 and 14-3-3 Bad inh -8.
O=C(Oc1ccc(Nc2ncnc3ccccc23)cc1)c1cccnc1 was read as eIF4E 4G PPI -1, Mcl1-Bid inh 73*, Bim-Mcl-1 -2, p47phox inh 1, Mcl1 Noxa PPI 44 and 14-3-3 Bad inh 82*.
`O=c1[nH]c(CSc2nnc3ccccn23)nc2cc(C(F)(F)F)ccc12` gave eIF4E 4G PPI 2, Mcl1-Bid inh -12, Bim-Mcl-1 1, p47phox inh 11, Mcl1 Noxa PPI 2 and 14-3-3 Bad inh -14.
For COC1(NS(=O)(=O)c2ccc(Br)cc2)C(C)=CC(=O)C=C1C the results were eIF4E 4G PPI -2, Mcl1-Bid inh -84, Bim-Mcl-1 2, p47phox inh 8, Mcl1 Noxa PPI 35 and 14-3-3 Bad inh 7.
For COc1ccc(-c2csc(/C(C#N)=C\c3ccc(O)c([N+](=O)[O-])c3)n2)cc1OC the results were eIF4E 4G PPI 12, Mcl1-Bid inh 70*, p47phox inh -16, Mcl1 Noxa PPI 102* and 14-3-3 Bad inh 12.
Screening O=C(Cc1c(F)cccc1Cl)Nc1ccon1 returned eIF4E 4G PPI 0, Mcl1-Bid inh 83*, Bim-Mcl-1 0, p47phox inh -45, Mcl1 Noxa PPI 3 and 14-3-3 Bad inh -5.
For Cc1ccc(C(=O)Nc2nnc(COc3ccccc3)s2)cc1 the results were eIF4E 4G PPI 1, Mcl1-Bid inh -4, Bim-Mcl-1 -3, p47phox inh -1, Mcl1 Noxa PPI 3 and 14-3-3 Bad inh 4.
`CCCOc1ccc(-c2c(C(=O)N/N=C/c3ccc(OCC)cc3)nnn2-c2nonc2N)cc1` gave eIF4E 4G PPI -5, Mcl1-Bid inh -22, Bim-Mcl-1 -5, p47phox inh -18, Mcl1 Noxa PPI -1 and 14-3-3 Bad inh -6.
NC(=O)Cc1ccc(Nc2nnc(-c3ccc(O)cc3)c3ccccc23)cc1 was read as eIF4E 4G PPI 2, Mcl1-Bid inh -4, Bim-Mcl-1 -6, p47phox inh -17, Mcl1 Noxa PPI 31 and 14-3-3 Bad inh 6.
For O=C(c1ccco1)[C@@H]1[C@@H]2C(=O)N(c3ccc(F)cc3)C(=O)[C@@H]2[C@H]2C=Cc3ccccc3N21 the results were eIF4E 4G PPI 2, Mcl1-Bid inh 24, Bim-Mcl-1 5, p47phox inh 17, Mcl1 Noxa PPI 73* and 14-3-3 Bad inh 89*[fluorescence artefact?].
`CC(C)OC(=O)Cn1cc(C#N)c2ccccc21` gave eIF4E 4G PPI -2, Mcl1-Bid inh -29, Bim-Mcl-1 -1, p47phox inh 6, Mcl1 Noxa PPI 12 and 14-3-3 Bad inh 2.
For Cc1nn(Cc2ccc(Cl)cc2)c(C)c1NC(=O)CSc1nc2c(c(C(F)(F)F)n1)CCc1ccccc1-2 the results were eIF4E 4G PPI 1, Mcl1-Bid inh 42, Bim-Mcl-1 0, p47phox inh 45*, Mcl1 Noxa PPI -10 and 14-3-3 Bad inh 35.
O=c1c2c(nc3nc(NCc4cccc(Cl)c4)[nH]n13)CCC2 was read as eIF4E 4G PPI -1, Mcl1-Bid inh -20, Bim-Mcl-1 -2, p47phox inh -6, Mcl1 Noxa PPI -8 and 14-3-3 Bad inh 72*.
For CN(Cc1cn[nH]c1-c1ccc(-c2ccccc2)cc1)CC1CCOCC1 the results were eIF4E 4G PPI 0, Mcl1-Bid inh -18, p47phox inh -5, Mcl1 Noxa PPI 0 and 14-3-3 Bad inh -10.
Cc1ccc(-n2c(C)cc(C3N=C(N)Nc4nc5ccccc5n43)c2C)c(C)c1 (centres undefined) was read as eIF4E 4G PPI -53, Mcl1-Bid inh -35, Bim-Mcl-1 -2, p47phox inh 30*, Mcl1 Noxa PPI -12 and 14-3-3 Bad inh 25.
For CCn1nc(C)c([N+](=O)[O-])c1C(=O)NNC(=O)c1ccccc1Cl the results were eIF4E 4G PPI -1, Mcl1-Bid inh -2, p47phox inh 7, Mcl1 Noxa PPI 0 and 14-3-3 Bad inh -3.
Screening CCC1Oc2ccccc2N(CC(=O)NCc2ccco2)C1=O (centres undefined) returned eIF4E 4G PPI -1, Mcl1-Bid inh -49, Bim-Mcl-1 -2, p47phox inh -1, Mcl1 Noxa PPI -6 and 14-3-3 Bad inh -3.
Screening COc1ccc(C2CC(c3c(-c4ccccc4)c4cc(Cl)ccc4[nH]c3=O)=NN2S(C)(=O)=O)cc1OC (centres undefined) returned eIF4E 4G PPI -3, Mcl1-Bid inh 59*, Bim-Mcl-1 0, p47phox inh -51, Mcl1 Noxa PPI -5 and 14-3-3 Bad inh 27.
For C/C=C\C=C/C(=O)Nc1cccc(C2=NOC3(C2)C[C@H](C(N)=O)N(C(=O)Cc2ccc([N+](=O)[O-])cc2)C3)c1 (some centres undefined) the results were eIF4E 4G PPI -5, Mcl1-Bid inh 6, p47phox inh -17, Mcl1 Noxa PPI 65* and 14-3-3 Bad inh 3.
CCC(CC)NC(=O)COC(=O)c1cc(Br)ccc1Cl was read as eIF4E 4G PPI 7, Mcl1-Bid inh 97*, Bim-Mcl-1 3, p47phox inh -9, Mcl1 Noxa PPI 0 and 14-3-3 Bad inh -2.
For CC(=O)N1CCc2c(sc(NC(=O)c3ccc([N+](=O)[O-])o3)c2C#N)C1 the results were eIF4E 4G PPI 8, Mcl1-Bid inh -33, Bim-Mcl-1 -5, p47phox inh -12, Mcl1 Noxa PPI 53* and 14-3-3 Bad inh 5.
For O=C1/C(=C/C=C/c2ccco2)SC(=S)N1NS(=O)(=O)c1ccccc1 the results were eIF4E 4G PPI 34*, Mcl1-Bid inh 74*, p47phox inh -38, Mcl1 Noxa PPI 111* and 14-3-3 Bad inh 89*.

Assay outcomes deposited in PubChem BioAssay by several laboratories.
